Activity calls are given as the source filed them.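 Rule for the calls: active = compounds blocking cell cycle progression with a potency of 5000 nM or lower; inconclusive = potency above 5000 nM but under 10000 nM; inactive = the rest.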
Experiment: qHTS for Inhibitors of Ubiquitin-specific Protease USP2a Using CHOP2 as the Reporter: Cell Cycle
Details: HCT116 cell cycle arrest, propidium iodide DNA content, 16 h
Description: Homeostasis of cellular proteins is maintained through a combination of synthesis and degradation. The pathway that accounts for the majority of protein degradation is the ubiquitin-proteasomal pathway. Ubiquitin (Ub) is highly conserved in all cells and the generation of a multi-Ub chain typically targets proteins for degradation by the proteasome. However, ubiquitination is highly reversible and dynamic. Deubiquitination, the reverse process, is catalyzed through the action of enzymes referred to as isopeptidases or deubiquitinating enzymes (DUBs). This group of enzymes is collectively responsible for maintaining adequate pools of free ubiquitin and regulating the ubiquitination status of cellular proteins. The class of DUBs referred to as the ubiquitin-specific proteases (USP) family functions endoproteolytically to cleave Ub chains from a wide range of protein substrates. […] Cells in G2 have twice the fluorescence as cells in G1, and the Acumen allows the cells to be binned by their individual fluorescence properties. Therefore, in the presence of an active USP2 inhibitor the fluorescence of a cell would be lower since it would not progress from G1 to S and then G2. […]
HCT116 cells at 600 cells/well were plated in 96-well plates and allowed to adhere overnight (37C, […]). […] Intensity of the DNA stain per cell was quantified using the Acumen plate reader. […]

Structure (SMILES)	Potency
Cc1ccc(S(=O)(=O)Nc2cc(C(F)(F)F)ccc2C(=O)Nc2nc(-c3ccccc3)cs2)cc1	2000 nM (active)

— PubChem BioAssay AID652264 (National Center for Advancing Translational Sciences (NCATS), 2013)
